“And” between values parts separate entries of the source, which are not always exact repeats. Equal entries are not always repeated. Unmarked numbers belong to inactive results. Results filed as inconclusive are left out. The source made the active and inactive calls. Unless noted, calls come from the whole dose curve; as a rule, active = well fitted curve in the direction sought with a large enough effect; inconclusive = small, poorly fitted or top-dose-only effect, or another doubt; inactive = no such curve, though single readings can be large; an effect the other way counts as inactive or inconclusive.
Columns and labels:
[1] = Cell Viability - BJ (AID 421; calls by dose curve;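 note: potency is the fitted concentration of half-maximal effect; cells exposed to compound for 40 hours at 37 °C before readout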); settings: BJ fibroblast viability, qHTS
Procedure, shortened: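 Quantitative HTS: ATP depletion in BJ cells after 40 hr compound exposure in complete culture medium, detected with CellTiter-Glo; AC50 from standard Hill fits.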

[2] = Cell Viability - Jurkat (AID 426;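 active = dose-dependent loss of cell ATP signal giving a full or clear fitted curve, ranked by lower potency value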;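 note: potency is the fitted concentration of half-maximal effect; cells exposed to compound for 40 hours at 37 °C before ATP read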); settings: qHTS
Procedure, shortened: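 Cytotoxicity was scored as loss of cellular ATP, measured by luciferase-based luminescence, in Jurkat clone E6-1 cells after 40 h compound treatment; tamoxifen and doxorubicin served as positive controls.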

[3] = Cell Viability - Hek293 (AID 427;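 active = compounds whose dose-response curve shows a full or clear partial loss of cell viability, called from curve shape rather than a numeric limit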;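 note: potency is the fitted concentration of half-maximal effect; cells exposed to compound for 40 hours at 37 °C before reading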); settings: qHTS
Procedure, shortened: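 AC50 values derive from Hill-modelled concentration-response of ATP-based luminescence, normalized between DMSO-only and 100 uM tamoxifen controls. Cells were exposed in complete culture medium for 40 hr at 37 °C before detection.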

[4] = Cell Viability - HepG2 (AID 433; calls by dose curve;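 note: potency is the fitted concentration of half-maximal effect; potency for ATP loss meaning cytotoxicity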); settings: qHTS
Procedure, shortened: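 HepG2 hepatocellular carcinoma cells (1500/well) were treated with compounds for 40 h at 37 °C in complete medium; intracellular ATP was read by CellTiter-Glo luminescence. Data were normalized to DMSO and 100 uM tamoxifen, and AC50 came from Hill fits.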

[5] = Cell Viability - MRC5 (AID 434; calls by dose curve;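 note: potency is the fitted concentration of half-maximal effect; potency reflects cytotoxicity seen as loss of intracellular ATP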); settings: MRC5 lung fibroblast viability, qHTS
Procedure, shortened: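 ATP luminescence read-out (CellTiter-Glo, 20 min RT) after 40 hr, 37 °C compound exposure of 1500 MRC5 cells/well. Data normalized to DMSO (basal) and 100 uM tamoxifen (100% inhibition); AC50 from standard Hill equation.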

[6] = Cell Viability - SK-N-SH (AID 435; calls by dose curve;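 note: potency is the fitted concentration of half-maximal effect; compound exposure lasted 40 h at 37 °C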); settings: SK-N-SH neuroblastoma cell viability qHTS
Procedure, shortened: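 SK-N-SH human neuroblastoma cells (1500/well) were exposed to compounds in complete medium for 40 h at 37 °C, and intracellular ATP was then measured by CellTiter-Glo luminescence. AC50 was taken from Hill fits, normalized to DMSO and 100 uM tamoxifen.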

[7] = molecular target: Mitogen-activated protein kinase 10 (Mus musculus) (UniProt Q61831); experiment: JNK3 AlphaScreen Assay (AID 530; active = well fitted curve in either direction with a large enough effect, not every such curve was filed as active;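 note: kinase came from lysate of stimulated human HepG2 cells; signal reports phosphorylation of biotinylated GST-cJun 1-79 at Ser73 with 10 µM ATP; % is set by controls: 0 for no effect and ±100 for the full control effect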)
Procedure, shortened: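 HepG2 lysate (IL-1b/TNFa pre-activated) + biotin-GST-cJun 1-79 + anti-pSer73 cJun; cpd titration, 15 min RT; ATP 10 uM start; Tris pH 7.6, MgCl2, DTT, vanadate; beads in EDTA buffer; AlphaScreen.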

[8] = Cell Viability - NIH 3T3 (AID 541); settings: NIH 3T3 cell viability, qHTS; activity change, negative = cytotoxicity: at 92.2 µM (top of the series);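 note: plate controls were DMSO alone for no effect and tamoxifen positive control for full effect; nearly all actives have a fitted effect of over 25% in size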
Procedure, shortened: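 In this cytotoxicity screen, acute toxicity is scored as an ATP drop measured by CellTiter-Glo in NIH 3T3 fibroblasts following a 40 hr, 37 °C incubation with compound.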

[9] = Cell Viability - HUV-EC-C (AID 542); note: % is set by controls: 0 for no effect and ±100 for the full control effect; nearly all actives have a fitted effect of over 35% in size
Procedure, shortened: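 Concentration-dependent ATP loss in HUV-EC-C cells is the measure. Exposure lasts 40 hr at 37 °C; luminescence follows CellTiter-Glo addition, and Hill fits give AC50.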

[10] = Cell Viability - H-4-II-E (AID 543); note: nearly all actives have a fitted effect of over 35% in size; note: potency is the fitted concentration of half-maximal effect
Procedure, shortened: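 AC50 from Hill-modelled qHTS concentration-response curves. H-4-II-E rat hepatoma cells in complete medium, 40 hr exposure at 37 °C, viability by CellTiter-Glo ATP luminescence.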

[11] = Cell Viability - SH-SY5Y (AID 544); note: nearly all actives have a fitted effect of over 55% in size; note: potency is the fitted concentration of half-maximal effect
Procedure, shortened: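 Quantitative HTS in SH-SY5Y neuroblastoma cells, 40 hr treatment at 37 °C, ATP content by luciferase luminescence; AC50 from Hill fits.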

[12] = Cell Viability - Renal Proximal Tubule (AID 545); settings: renal proximal tubule cells viability, primary cells of rat origin; at 91.7 µM (top of the series);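 note: 0% = DMSO only and -100% = 100 µM tamoxifen; nearly all actives have a fitted effect of over 40% in size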
Procedure, shortened: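 Primary rat renal proximal tubule cells (1000/well) were treated with compounds for 40 hr at 37 °C in complete medium. Intracellular ATP was measured by CellTiter-Glo luminescence, and AC50 values came from Hill-equation fits of concentration-response data.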

[13] = Cell Viability - Mesenchymal (AID 546);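 note: cells exposed to compound for 40 hours before reading; 0% = DMSO only and -100% = 100 µM tamoxifen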
Procedure, shortened: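 Human renal mesenchymal cells (glomerulus-derived), 1000 cells/well, 5 hr 37 °C pre-incubation; compound 40 hr, 37 °C; CellTiter-Glo, 20 min RT; luminescence; AC50 via Hill equation.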

[14] = NFAT Signaling Pathway (AID 444; active = well fitted curve in either direction with a large enough effect, not every such curve was filed as active;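 note: carbachol stimulus at about its EC50 of 1 µM final; % is set by controls: 0 for no effect and ±100 for the full control effect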); settings: Jurkat NFAT-bla M1, carbachol, beta-lactamase ratio, 5 h; at 17.2 µM (top of the series) unless noted
Procedure, shortened: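 Jurkat cells with NFAT-driven β-lactamase reporter and co-expressed M1 receptor, stimulated with carbachol (final 1 uM, ~EC50), compound titration, 5 h at 37 °C. CCF4 loaded 1 h at RT; 460/530 nm ratio gave %activity and AC50.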

[15] = Stat Signaling Pathway (AID 446; active = well fitted curve in either direction with a large enough effect, not every such curve was filed as active;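 note: ME-180 cervical cancer cells given 40 pM IL-6 alongside compound; SIE-controlled beta-lactamase reporter measured as 460/530 nm FRET emission ratio; % is set by controls: 0 for no effect and ±100 for the full control effect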)
Procedure, shortened: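 Overnight-plated ME-180 cells bearing a STAT Inducible Element beta-lactamase reporter; 5 h co-exposure to compound and 40 pM IL-6; values normalized to 300 pM IL-6 and 125 nM JAK inhibitor controls.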

[16] = molecular target: Glucocorticoid receptor (Homo sapiens) (UniProt P04150); experiment: GR-GFP Redistribution (AID 450;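 active = compounds whose dose series gives a full or clear partial fitted curve of increased nuclear translocation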; note: potency is the fitted concentration of half-maximal effect); settings: U2OS GR-GFP nuclear translocation, laser cytometry, 2 h
Glucocorticoid receptor (Homo sapiens), sequence (P04150 whole entry, looked up, the tested form may be a part): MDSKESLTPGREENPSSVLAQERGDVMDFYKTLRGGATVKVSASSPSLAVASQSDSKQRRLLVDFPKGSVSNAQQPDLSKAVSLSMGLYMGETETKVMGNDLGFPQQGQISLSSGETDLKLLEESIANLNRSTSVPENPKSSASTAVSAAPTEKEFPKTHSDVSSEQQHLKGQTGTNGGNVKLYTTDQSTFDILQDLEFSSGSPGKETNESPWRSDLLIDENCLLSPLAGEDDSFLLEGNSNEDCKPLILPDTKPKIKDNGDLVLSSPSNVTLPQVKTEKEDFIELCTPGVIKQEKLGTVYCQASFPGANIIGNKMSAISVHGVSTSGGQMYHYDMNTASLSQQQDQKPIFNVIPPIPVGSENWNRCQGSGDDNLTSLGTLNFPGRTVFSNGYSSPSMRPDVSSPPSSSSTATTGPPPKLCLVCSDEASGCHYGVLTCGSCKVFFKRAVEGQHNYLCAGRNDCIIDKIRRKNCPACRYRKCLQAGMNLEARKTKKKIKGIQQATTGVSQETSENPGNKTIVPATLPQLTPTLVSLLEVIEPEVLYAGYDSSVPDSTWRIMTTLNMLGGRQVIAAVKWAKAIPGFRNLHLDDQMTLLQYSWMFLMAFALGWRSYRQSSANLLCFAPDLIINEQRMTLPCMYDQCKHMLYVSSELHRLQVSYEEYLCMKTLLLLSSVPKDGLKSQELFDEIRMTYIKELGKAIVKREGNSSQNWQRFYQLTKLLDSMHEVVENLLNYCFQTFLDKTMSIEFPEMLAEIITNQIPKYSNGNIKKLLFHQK

[17] = molecular target: Glucocorticoid receptor (Homo sapiens) (UniProt P04150); experiment: GR-EFC Redistribution (AID 451; calls by dose curve; note: potency is the fitted concentration of half-maximal effect); settings: CHO-K1 GR-EFC translocation, beta-gal luminescence, 2 h
Procedure, shortened: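 CHO-K1 cells expressing nuclear EA and GR-ED fragments of b-gal; compounds titrated up to 46 uM final, 2 h at 37 C. GR nuclear translocation read as complemented b-gal luminescence after 1 h RT detection.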

Structure (SMILES) | Potency [1] | Potency [2] | Potency [3] | Potency [4] | Potency [5] | Potency [6] | outcome [7] | activity change, negative = cytotoxicity [8] | Potency [9] | Potency [10] | Potency [11] | activity change, negative = cytotoxicity [12] | outcome [13] | activity change, negative = inhibition [14] | outcome [15] | Potency [16] | Potency [17]
C[C@H](CCC(=O)O)[C@H]1CC[C@H]2[C@@H]3CC[C@@H]4C[C@H](O)CC[C@]4(C)[C@H]3C[C@H](O)[C@]12C | > 92 µM | > 92 µM | > 92 µM | > 92 µM | > 92 µM | > 92 µM | inactive | -91.1% (active) | inactive | inactive | inactive | -13.4% | inactive | – | – | – | –
Cc1ncc[nH]1 | > 92 µM | > 92 µM | > 92 µM | > 92 µM | > 92 µM | > 92 µM | inactive | -6.23% | inactive | inactive | inactive | -3.28% | inactive | – | – | – | –
COC(=O)c1ccccc1O | > 92 µM | > 92 µM | > 92 µM | > 92 µM | > 92 µM | > 92 µM | inactive | 6.05% | inactive | inactive | inactive | -0.7% | inactive | – | – | – | –
CCCCC | > 92 µM | > 92 µM | > 92 µM | > 92 µM | > 92 µM | > 92 µM | inactive | -10.6% | inactive | inactive | inactive | 5.08% | inactive | – | – | – | –
CC[C@H]1OC(=O)[C@H](C)[C@@H](O[C@H]2C[C@@](C)(OC)[C@@H](O)[C@H](C)O2)[C@H](C)[C@@H](O[C@@H]2O[C@H](C)C[C@H](N(C)C)[C@H]2O)[C@](C)(O)C[C@@H](C)CN(C)[C@H](C)[C@@H](O)[C@]1(C)O | > 92 µM | – | > 92 µM | > 92 µM | > 92 µM | – | inactive | -19.1% | – | inactive | – | -18.1% | inactive | – | – | – | –
ClC(Cl)Cl | > 92 µM | > 92 µM | > 92 µM | > 92 µM | > 92 µM | > 92 µM | inactive | -17.2% | inactive | inactive | inactive | -11.2% | inactive | – | – | – | –
CCOC(C)OCC | > 92 µM | > 92 µM | > 92 µM | > 92 µM | > 92 µM | > 92 µM | inactive | -3.45% | inactive | inactive | inactive | -8.55% | inactive | – | – | – | –
Oc1cccc(O)c1O | – | – | – | > 92 µM | > 92 µM | – | inactive | – | inactive | inactive | – | -27.7% | – | – | – | – | –
Nc1ccc(N=Nc2ccccc2)c(N)n1 | > 92 µM | – | > 92 µM | > 92 µM | > 92 µM | > 92 µM | – | – | – | – | – | -20% | – | -10% | inactive | > 20.6 µM | > 20.6 µM
CC1=CCC2CC1C2(C)C (stereo unspecified) | > 92 µM | > 92 µM | > 92 µM | > 92 µM | > 92 µM | > 92 µM | inactive | -3.47% | inactive | inactive | inactive | 2.31% | inactive | – | – | – | –
CC/C=C\C/C=C\C/C=C\CCCCCCCC(=O)O | > 92 µM | – | > 92 µM | > 92 µM | > 92 µM | > 92 µM | inactive | -137% (active) | inactive | inactive | – | -15.2% | inactive | – | – | – | –
COc1ccc(C[C@H](C)NC[C@@H](O)c2ccc(O)c(NC=O)c2)cc1 | – | – | – | – | – | – | inactive | – | – | – | – | – | – | – | – | > 46 µM | > 46 µM
NC(N)=O | > 92 µM | > 92 µM | > 92 µM | > 92 µM | > 92 µM | > 92 µM | – | -1.75% | inactive | inactive | inactive | -9.08% | inactive | – | – | – | –
O=P(O)(O)O | > 92 µM | > 92 µM | > 92 µM | > 92 µM | > 92 µM | > 92 µM | inactive | -8.72% | inactive | inactive | inactive | -7.24% | inactive | – | – | – | –
Nc1nccs1 | > 92 µM | > 92 µM | > 92 µM | > 92 µM | > 92 µM | > 92 µM | inactive | -0.295% | inactive | inactive | inactive | 6.3% | inactive | – | – | – | –
OB(O)O | > 92 µM | > 92 µM | > 92 µM | > 92 µM | > 92 µM | > 92 µM | inactive | -22.1% | inactive | inactive | inactive | -6.9% | inactive | – | – | – | –
O.O.O.O.O.O.O.O=S(=O)([O-])[O-].[Co+2] | > 92 µM | – | > 92 µM | > 92 µM | > 92 µM | > 92 µM | – | -26.9% | inactive | – | inactive | – | inactive | – | – | – | –
CC(C)O | > 92 µM | > 92 µM | > 92 µM | > 92 µM | > 92 µM | > 92 µM | inactive | – | inactive | inactive | inactive | 5.6% | inactive | – | – | – | –
Cc1ccc(S(=O)(=O)O)cc1C | > 92 µM | > 92 µM | > 92 µM | > 92 µM | > 92 µM | > 92 µM | inactive | – | inactive | inactive | inactive | -15.2% | inactive | – | – | – | –
CC(C)(C)CC(C)(C)c1ccc(OCCO)cc1 | > 92 µM | > 92 µM | – | – | > 92 µM | > 92 µM | inactive | -28.8% | inactive | – | inactive | -16.5% | inactive | – | – | – | –
O=c1n(CC2CO2)c(=O)n(CC2CO2)c(=O)n1CC1CO1 (stereo unspecified) | 30.6 µM (active) | 14.7 µM (active) | – | – | 51.4 µM (active) | – | – | -138% (active) | – | 39.8 µM (active) | 0.631 µM (active) | -90% (active) | – | – | – | – | –
CCCCO | > 92 µM | > 92 µM | > 92 µM | > 92 µM | > 92 µM | > 92 µM | inactive | -12.4% and 2.4% | inactive | inactive | inactive | -5.24% and 3.29% | inactive | – | – | – | –
C[C@H](CCC(=O)O)[C@H]1CC[C@H]2[C@@H]3[C@H](O)C[C@@H]4C[C@H](O)CC[C@]4(C)[C@H]3C[C@H](O)[C@]12C | > 92 µM | > 92 µM | > 92 µM | > 92 µM | > 92 µM | > 92 µM | inactive | -13.2% | inactive | inactive | inactive | 5.01% | inactive | – | – | – | –
OCC(O)CO | > 92 µM | > 92 µM | > 92 µM | > 92 µM | > 92 µM | > 92 µM | inactive | -10.7% and -2.8% | inactive | inactive | inactive | -12.3% and -5.8% | inactive | – | – | – | –
[O-][N+](=Nc1ccccc1)c1ccccc1 | > 92 µM | > 92 µM | > 92 µM | > 92 µM | > 92 µM | > 92 µM | inactive | -5.77% | inactive | inactive | inactive | -0.723% | inactive | – | – | – | –
OCc1ccccc1 | > 92 µM | > 92 µM | > 92 µM | > 92 µM | > 92 µM | > 92 µM | inactive | 7.44% | inactive | inactive | inactive | -2.17% | inactive | – | – | – | –

Reference: PubChem BioAssay (NCATS)
